Measured values as given in the OligoGym collection.

Target: IFI44L
Assay: pooled miR-30 sensor sort-seq; sequence = guide strand
Settings: shRNA
Also: reference of the scale not given here.

Sequence	sensor-assay potency score (higher = more potent)
TTCTTTGTGAACTTGCTTCACT	0.156
TACTTCTTTGTGAACTTGCTTC	0.0933
TATGTCGTCTAGGTTATCCTTA	0.221
TTTGTGAACTTGCTTCACTTTT	-0.819
TTGAAGTGAAAACCATAGGGAA	-0.486
TTATGGACATTCATGACCCGGC	-0.0543
TTTATGGACATTCATGACCCGG	-1.2
TAGCATTTTATGGACATTCATG	-1.18
TTGTCTTGAAGAACCTCACTGC	0.709
TAATACTTCTTTGTGAACTTGC	0.781
TTTCGATAAACGACACACCAGT	-0.943

Target: IFLTD1
Assay: as above
Settings: shRNA

Sequence	sensor-assay potency score (higher = more potent)
TCTTCTTTTTCTTAGACCCTGA	-0.319
TAGACAGATAGTAACCAAGAGG	-1.22
TAATTTGAGATATCTTTCTTAG	-0.577
TTGCTTTTCTAGTAGCTGGTTG	-0.208
TAAGTTTCTTTGAATCACCAAA	-0.981
TTGAGATATCTTTCTTAGGTTG	-0.851
TTGAATAATACTAACCATCTGC	0.269
TTGTCCATTCACATTTTGCTGG	-0.587
TTGCTCTAAACTTGTCTTGTTC	-0.614
TTGTTATACAATCAGGACTTGC	-1.51
TATAGTTACTCTACTAATCTGA	0.529
TTTTCCACTCTGGAACAGCTAC	-0.846

Target: IFNA17
Assay: as above
Settings: shRNA

Sequence	sensor-assay potency score (higher = more potent)
TTGCTGGTAAAGTTCAGTGGAA	-0.731
TATCACACATGCTTCCAGGTTA	0.103
TATTTTTTGCAAGTTTGTTGAA	-0.556
TGTATTTCTTCTCTGTTAGATA	-1.15
TCTGAGGCAGATCACAGCCTAG	-1.69
TTCTCTGTTAGATAAAGAGTGA	-0.598
TAGAGAACAGATGGATTTGTAG	-0.448
TTCCAGGTTATTCAGTTGCTGG	-1.21
TCTTCTGGAACTGGTTGCCATC	-1.69
TCTTCCATCCCAACCTCCTGTA	-0.396

Target: IFT52
Assay: as above
Settings: shRNA

Sequence	sensor-assay potency score (higher = more potent)
TAATCCACAGTTTTACTCCATT	-1.37
TTAATATTGGTGTCAAATCTGG	-0.514
ATATTGATCACTGAACATGTGA	-0.0473
TGAATCTTCCAATTACTCCGAA	0.152
TGAACATGTGACATGAACCAAG	-0.609
TTTCACATTTAGCTGCTCGTGA	0.557
TTTGGCATCCTGTTGGTCCTTT	0.0621
